Screens as filed in PubChem.
DT40 TDP1 CPT: qHTS for Inhibitors of human tyrosyl-DNA phosphodiesterase 1 (TDP1): qHTS in cells in presence of CPT; chicken DT40 Tdp1-/-;hTDP1 cells + 20 nM CPT, ATP luminescence, 48 h; Potency, µM (doses to about 46.2 µM), for the others: top-dose activity change, negative = growth inhibition, actives largely listed as inhibitors; 12% of 420,000 active; AID 686979, 2013; further: on the % scale 0 is the no-effect control and ±100 the full control effect; nearly all actives have a fitted effect of over 55% in size
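Cell growth measured by CellTiter-Glo luminescence after a minimum 48 h, 37 C compound exposure with 20 nM CPT in Tdp1-knockout DT40 cells stably expressing hTDP1, seeded 400/well; qHTS titration format.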
TDP1 block: qHTS Assay for Inhibitors of Tyrosyl-DNA Phosphodiesterase (TDP1). Tyrosyl-DNA phosphodiesterase 1 (Homo sapiens), Q9NUW8. recombinant TDP1, AlphaScreen DNA substrate cleavage. Potency, µM (series often up to 130 µM), for the others: at the top dose activity change, negative = inhibition, usual class: inhibitors. 0.28% of 350,000 active. AID 485290, 2010; further: on the % scale 0 is the no-effect control and ±100 the full control effect; nearly all actives have a fitted effect of over 40% in size
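Recombinant E. coli-expressed Tdp1 (1 nM) preincubated with compound 15 min at RT, then 5'-biotin/3'-phosphotyrosine-FITC DNA substrate (15 nM) added for 5 min. AlphaScreen beads (10 ug/ml) added, 10 min RT; tyrosine-FITC cleavage read as signal loss.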
ClpP mod: qHTS Assay for Activators of ClpP. ATP-dependent Clp protease proteolytic subunit (Bacillus subtilis (strain 168)), P80244. purified B. subtilis ClpP, FRET peptide cleavage, 20 min. Potency, µM (top dose mostly 57.5 µM), for the others: at the top dose activity change, negative = active. 1.9% of 340,000 active; active means well fitted falling curve with a large enough effect; inconclusive means small, poorly fitted or top-dose-only effect; inactive means no such curve, though single readings can be large or run the other way; further: the source files actives as falling curves though it sought activators and does not explain the sign; nearly all actives have a fitted effect of over 65% in size
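Buffer: 100 mM Tris/HCl pH8, 100 mM KCl, 0.05% low protease BSA, 2.5% glycerol, 0.01% Tween-20. ClpP 10 microg/mL final; 20 min RT; delta FRET normalized to ADEP and DMSO controls.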
DT40 TDP1 no CPT: qHTS for Inhibitors of human tyrosyl-DNA phosphodiesterase 1 (TDP1): qHTS in cells in absence of CPT; DT40 Tdp1-/- hTDP1 cells, no CPT, ATP luminescence, 48 h; Potency, µM (highest dose often 46.2 µM), for inactives: top-dose activity change, negative = growth inhibition, actives largely listed as inhibitors; 15% of 420,000 active; AID 686978, 2013; further: on the % scale 0 is the no-effect control and ±100 the full control effect; nearly all actives have a fitted effect of over 55% in size
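DT40 Tdp1-/-;hTDP1 cells, no CPT (DMSO vehicle only), 400 cells/well; compounds pin-transferred; ≥48 hr, 37 °C; CellTiter-Glo 30 min RT dark, luminescence read.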
An asterisk follows results filed as active; ? = inconclusive; nt = no result shown; [ ] = remark or other dose. Only some compounds are listed: those with a hit (about 17% of all), similar ones and a draw of the others. Unless noted, the call rests on the fitted dose curve; in most records, active means well fitted curve in the direction sought with a large enough effect; inconclusive means small, poorly fitted or top-dose-only effect, or another doubt; inactive means no such curve, though single readings can be large; an effect the other way counts as inactive or inconclusive. Potency means the concentration at half of the fitted maximal effect.

SMILES | DT40 TDP1 CPT | TDP1 block | ClpP mod | DT40 TDP1 no CPT
Cc1ccc(NC(=O)COC(=O)c2cccc3c2C(=O)c2ccccc2C3=O)c(C)c1 | ? | 2.6% | -1.0% | ?
COC(=O)c1ccc2c(=O)n(CC3CCCO3)c(SCC(=O)Nc3ccc(OC)cc3OC)nc2c1 (centres undefined) | 3.4% | nt | -0.3% | -24.3%
O=C(N/N=C/c1ccccn1)c1cccc([N+](=O)[O-])c1 | ? | 4.9% | nt | 16.4µM*
C=C1CCc2c([nH]c3ccc(OCC(C)C)cc23)C1=O | 0.82µM* | nt | -2.2% | 0.92µM*
Cc1cc(NCCCOC(C)C)n2c(nc3ccccc32)c1C#N | ? | nt | 4.3% | 25.9µM*
CCCC[C@H](NC(=O)[C@H](CC(C)C)NC(=O)CNC(=O)[C@@H](NC(=O)[C@H](Cc1ccccc1)NC(=O)[C@H](CO)NC(=O)[C@@H](N)CC(=O)O)C(C)C)C(N)=O | nt | 13.4% | nt | nt
COc1ccc(CC(N)c2csc(NC(=O)Nc3ccccc3-c3ccccc3)n2)cc1 (centres undefined) | ? | nt | -29.5% | ?
COc1ccccc1Cc1nc2ccccc2nc1SCC(=O)NCc1ccccc1Cl | ? | 5.4% | -4.5% | ?
COc1cccc(CN(Cc2ccco2)S(=O)(=O)c2ccc(S(=O)(=O)NCc3ccccc3)cc2)c1OC | 29.1µM* | 5.9%[56.1 µM] | -1.2% | ?
Cc1ccc(Nc2cc(C)c(C#N)c3nc4ccccc4n23)c(C)c1 | 14.6µM* | 5.3% | -2.1% | 13µM*
COC(=O)c1cc2occc2n1CC(=O)Nc1ccc(C)cc1Cl | -14.5% | -2.0% | 1.3% | -27.7%
Cc1ccc(C(=O)COC(=O)CN2C(=O)C3C4CCC(C4)C3C2=O)cc1C (centres undefined) | 12.7% | 7.5% | 0.3% | -0.1%
Cc1noc(C)c1C(=O)OCC(=O)Nc1ccccc1C(=O)NC(C)c1ccccc1 (centres undefined) | 29.1µM* | 4.8%[56.1 µM] | -4.2% | 20.6µM*
COC(=O)C1=C(C)N(Cc2ccccc2)[C@]23O[C@](C(=O)OC)(C(=O)N2C1c1ccccc1)C(C(=O)OC)=C3C(=O)OC (some centres undefined) | nt | 10.1%[21 µM] | nt | nt
COc1ccc(C(=O)N2CCN(c3ccccc3Cl)CC2)cc1S(=O)(=O)NC1CC1 | ? | 4.5% | 0.6% | 4.11µM*
CS(=O)(=O)Nc1ccc(-c2cnc3cccnn23)cc1 | ? | nt | -16.4% | ?
CC1CCCCC1NC(=O)COC(=O)c1ccc2c(c1)NC(=O)CS2 (centres undefined) | -1.0% | 0.7% | 0.8% | -7.5%
COc1ccc(C(=O)C2CCN(C(=S)NCCc3ccc(OC)c(OC)c3)CC2)cc1 | 16.4µM* | 6.2% | nt | 11.6µM*
CS(=O)(=O)c1ccc(Nc2nc(C(N)Cc3ccc(Cl)cc3)cs2)cc1 (centres undefined) | 11.6µM* | nt | ? | 16.4µM*
Cc1ccc(Cn2c(=N)c(C(=O)NCC3CCCO3)cc3c(=O)n4ccccc4nc32)cc1 (centres undefined) | ? | 10.2% | nt | ?
CCOC(=O)C1=CCN(S(=O)(=O)c2ccccc2C)C1c1cccc(Cl)c1 (centres undefined) | ? | nt | -1.1% | ?
O=C(c1ccncc1)N1CCC2(CCC(CNC(=O)C3(N4CCOCC4)CCCCC3)O2)CC1 (centres undefined) | 5.3%[9.04 µM] | nt | nt | -4.8%
CCOc1ccccc1CNC(=O)CCCn1ccc2cc(S(=O)(=O)N3CCCC3)ccc21 | 23.1µM* | 1.2% | -3.8% | 20.6µM*
COC(=O)c1cccc(NC(=O)c2cccnc2C(=O)O)c1C | 7.2% | 5.1% | nt | ?
O=C1NC2c3c(Cl)sc(Cl)c3C(=O)C2O1 (centres undefined) | 20.6µM* | nt | -5.8% | 20.6µM*
SMILES | DT40 TDP1 CPT | TDP1 block | ClpP mod | DT40 TDP1 no CPT
CCc1nc2ccc(C(=O)N(CC)CCN(C)C)cn2c1N(C)C(=O)c1cccc(OC)c1 | -4.5% | nt | -1.7% | -0.2%
O=C1NC(=O)/C(=C\c2ccc(Br)o2)S1 | -0.1% | nt | -5.2% | -25.5%
O=C(CN1C(=O)COc2ccc(S(=O)(=O)N3CCCCCC3)cc21)NCCc1ccccc1 | ? | -2.6% | -2.7% | ?
COc1ccc(OC)c(NC(=O)c2ccc3c(Cl)c4c(nc3c2)CCCC4)c1 | -15.3% | 2.3% | 0.4% | -7.9%
O=C(c1ccc2c(c1)OCCO2)N(Cc1cccnc1)c1nc2c(F)cc(F)cc2s1 | ? | 2.7% | ? | ?
CN(C)c1ncnc2c1ccn2C1OC(CO)C(O)C1O (centres undefined) | 3.26µM* | nt | -1.2% | 8.2µM*
CC1(C(=O)NS(=O)(=O)c2cccs2)CCN1C(=O)Cc1ccccc1 (centres undefined) | -0.4% | nt | 1.0% | 1.7%
COc1cc(C(C)=O)ccc1OCC(=O)Nc1ccc(S(=O)(=O)N2CCCCC2)cc1 | -95.4% | nt | -5.3% | 0.461µM*
CNc1c2cccc(C)c2nc2c(C(=O)NCCN(C)C)cccc12 | 0.184µM* | nt | 0.9% | 0.184µM*
CCN(CC)C(=O)Cn1c(=O)n(-c2ccc(C)c(C)c2)c(=O)c2c3c(sc21)CCCCC3 | 5.3% | 3.6% | -1.6% | -7.9%
CC1CC(C)(C)CC2(C1)NC(=O)N(CC(=O)N1CCN(Cc3ccc(C#N)cc3)CC1)C2=O (centres undefined) | 8.2µM* | -0.9% | -1.9% | 5.17µM*
COc1ccc(NC(=O)c2ccc(S(=O)(=O)N(C)c3ccccc3)cc2)cc1S(=O)(=O)N1CCOCC1 | 23.1µM* | nt | -8.2% | 14.6µM*
CCOc1ccc(N(CC)C(=O)c2cc3c(s2)-c2ccccc2OC3)cc1 | ? | 2.0% | -16.9% | ?
CCN(C[C@H]1N[C@@](CC)(C(=O)OC)[C@H]2C(=O)N(C)C(=O)[C@@H]12)C(=O)COC | 1.3% | 0.5% | -2.7% | 3.1%
Cc1ccc(S(=O)(=O)CCC(=O)Nc2ccccc2C)cc1 | ? | nt | nt | 23.1µM*
CCCCCC(=O)N1CCN(c2ccc(C(C)=O)cc2F)CC1 | 14.6µM* | -2.6% | -3.2% | 20.6µM*
Cc1cc(-n2c(C)cc(C(=O)COc3cc(F)ccc3[N+](=O)[O-])c2C)no1 | ? | 1.8%[56.1 µM] | 1.8% | 14.6µM*
COc1ccc2c(c1)C(=O)N1[C@H]3c4cc(C)ccc4OC[C@@H]3[C@H](c3ccccc3)[C@]1(C)C(=O)N2 | 7.31µM* | -0.3% | ? | 10.3µM*
C/C(=N\NC(=O)c1ccc(-c2ccccc2)cc1)C1C(=O)c2ccccc2C1=O | 20.6µM* | 0.0% | 0.0% | 20.6µM*
O=C(NN=C1c2ccccc2-c2ccccc21)c1ccccc1Br | -23.8% | -2.0% | -1.2% | -16.8%
O=C1N=C(N2CCOCC2)S/C1=C/c1ccc(-c2ccc(F)cc2)o1 | ? | 0.0% | nt | 20.6µM*
O=C(Nc1cccc(S(=O)(=O)NC2=NCCC2)c1)c1cn(-c2ccccc2)nc1-c1ccc(F)cc1 | 3.66µM* | 2.2% | -12.0% | 2.59µM*
Clc1cccc(CNc2ccn3nc(-c4ccc(OCc5ccccc5)cc4)cc3n2)c1 | 16.4µM* | nt | 4.9% | ?
Cc1cc(C(=O)COc2ccc(F)cc2Br)c(C)n1C | -11.7% | 4.2% | nt | -11.5%
CC1(C(=O)Nc2ccc(Cl)c(Cl)c2)CCN1Cc1ccccc1OC(F)F (centres undefined) | 16.4µM* | nt | -6.1% | 11.6µM*
CCOc1cc(C(=O)N2CCC(CC3CC(c4ccc(Cl)cc4)=NO3)(C(=O)NCC3CCCCC3)CC2)cc(OCC)c1OCC (centres undefined) | 23.1µM* | nt | -0.1% | 18.4µM*
c1ccc(C(c2ccccc2)N2CC3(CCNCC3)C2)cc1 | 20.6µM* | nt | nt | 14.6µM*
